HP1b chromo inh = HTS for Inhibitors of HP1-beta Chromodomain Interactions with Methylated Histone Tails; AID 540317, 2011; AlphaScreen HP1-beta / biotin-H3K9me3 peptide binding; actives 0.56% (n = 390,000); Potency, µM (titrated, usually from 114 µM), usual class: inhibitors; note: nearly all actives have a fitted effect of over 70% in size
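HP1-beta protein (50 nM final) preincubated 30 min at room temperature with biotinylated H3(1-18)K9me3 peptide (50 nM) in PBS pH 7.4, 0.01% Tween-20, then compound added for 30 min. AlphaScreen streptavidin donor/nickel chelate acceptor beads (10 ug/mL final), 30 min dark, luminescence read.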
PLK1 PBD block = qHTS for Inhibitors of PLK1-PDB (polo-like kinase 1 - polo-box domain): Primary Screen; Serine/threonine-protein kinase PLK1 (Homo sapiens), P53350; Plk1 PBD binding of FITC phosphopeptide, fluorescence polarization; Potency, µM, actives largely listed as inhibitors; actives 2.8% (n = 360,000); AID 720504, 2013; note: series mostly up to about 57 µM; nearly all actives have a fitted effect of over 65% in size
BAZ2B inh = qHTS Assay for Inhibitors of BAZ2B; Bromodomain adjacent to zinc finger domain protein 2B (Homo sapiens), Q9UIF8; AlphaScreen BAZ2B-H3K14Ac peptide displacement; Potency, µM (top dose mostly 114 µM), actives largely listed as inhibitors; actives 4.4% (n = 360,000); note: nearly all actives have a fitted effect of over 60% in size
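AlphaScreen displacement: compounds (up to 110uM) incubated 30 min at room temperature with a preformed 50 nM BAZ2B/50 nM biotinylated H3K14Ac peptide complex in PBS pH 7.4 with Tween-20. Donor and acceptor beads at 10 ug/mL final added, 20 min light-protected before reading.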
JMJD2A Tudor = qHTS Assay for Inhibitors of JMJD2A-Tudor Domain; AlphaScreen JMJD2A-Tudor / H3K4me3 peptide binding; AID 504339, 2011; Potency, µM (titrated, usually from 114 µM), usual class: inhibitors; actives 4.4% (n = 390,000); note: nearly all actives have a fitted effect of over 50% in size
Target sequence (O75164 whole entry, looked up, the tested form may be a part): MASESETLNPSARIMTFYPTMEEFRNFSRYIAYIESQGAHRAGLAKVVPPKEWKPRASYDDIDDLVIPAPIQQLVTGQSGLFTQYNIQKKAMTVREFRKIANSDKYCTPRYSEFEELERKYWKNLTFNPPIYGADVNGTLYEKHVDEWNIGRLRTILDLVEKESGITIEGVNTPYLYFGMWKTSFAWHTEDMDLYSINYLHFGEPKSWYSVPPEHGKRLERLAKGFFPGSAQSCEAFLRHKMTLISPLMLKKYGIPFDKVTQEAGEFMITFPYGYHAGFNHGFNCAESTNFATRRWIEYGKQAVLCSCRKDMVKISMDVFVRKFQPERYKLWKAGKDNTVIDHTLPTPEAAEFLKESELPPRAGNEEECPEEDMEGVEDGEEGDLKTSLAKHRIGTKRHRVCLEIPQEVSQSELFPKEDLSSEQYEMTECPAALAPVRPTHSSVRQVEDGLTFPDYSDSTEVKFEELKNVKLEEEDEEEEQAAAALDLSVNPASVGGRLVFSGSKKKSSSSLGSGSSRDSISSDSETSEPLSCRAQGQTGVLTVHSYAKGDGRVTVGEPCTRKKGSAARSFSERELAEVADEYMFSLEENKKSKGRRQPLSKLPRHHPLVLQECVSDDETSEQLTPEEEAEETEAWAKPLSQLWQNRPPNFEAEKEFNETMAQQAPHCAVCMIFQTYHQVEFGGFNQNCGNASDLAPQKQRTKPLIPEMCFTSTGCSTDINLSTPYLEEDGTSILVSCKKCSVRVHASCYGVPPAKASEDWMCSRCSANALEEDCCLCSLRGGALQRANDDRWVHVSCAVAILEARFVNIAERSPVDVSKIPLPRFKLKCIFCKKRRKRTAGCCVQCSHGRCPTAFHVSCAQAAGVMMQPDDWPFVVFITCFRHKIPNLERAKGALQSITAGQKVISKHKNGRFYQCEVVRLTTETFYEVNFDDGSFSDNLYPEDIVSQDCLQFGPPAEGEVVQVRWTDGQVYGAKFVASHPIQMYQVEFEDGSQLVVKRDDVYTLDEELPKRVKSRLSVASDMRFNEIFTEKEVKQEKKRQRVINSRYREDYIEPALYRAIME
G9a block = qHTS Assay for Inhibitors of Histone Lysine Methyltransferase G9a | G9a H3K9 monomethylation, AlphaScreen, 2 h | Potency, µM (titrated, usually from 102 µM), most hits filed as inhibitors | actives 8.8% (n = 350,000) | AID 504332, 2011; note: nearly all actives have a fitted effect of over 75% in size
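AlphaScreen detection with an anti-monomethyl H3K9 antibody quantified product after a 2 h room-temperature reaction containing 500 nM biotinylated H3K9 peptide, 20 µM SAM and 20 nM enzyme, which had been preincubated 15 min with compound.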
Sfp inh = qHTS Assay for Inhibitors of Bacillus subtilis Sfp phosphopantetheinyl transferase (PPTase). 4'-phosphopantetheinyl transferase ffp (Bacillus subtilis), Q9F4F7. Biochemical Sfp PPTase activity, qHTS. Potency, µM, usual class: inhibitors. actives 3.5% (n = 310,000);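 note: the enzyme is Sfp with the accession as filed and its product quenches rhodamine fluorescence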
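Fluorescence-quenching assay: 15 nM Sfp-PPTase preincubated 15 min at room temperature with compound, then 5 uM rhodamine-CoA and 12.5 uM BHQ-2-labelled YbbR peptide added. Fluorescence (ex 525/em 598 nm) read at start and after 30 min; difference gives rate.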
Each line names hits and unclear results; the compound was inactive in the other large screens; ! = not active in a repeat. A selection: hits, their analogues and other compounds. The true share with any hit is near 12%. Calls come from the whole dose curve; as a rule, active = well fitted curve in the direction sought with a large enough effect; inconclusive = small, poorly fitted or top-dose-only effect, or another doubt; inactive = no such curve, though single readings can be large; an effect the other way counts as inactive or inconclusive.

Cc1c(C(=O)Oc2cccc3cccnc23)cccc1[N+](=O)[O-]	HP1b chromo inh inconclusive, BAZ2B inh 14µM, JMJD2A Tudor 45µM, G9a block inconclusive
Cn1cc(/C=C2\SC(=O)NC2=S)c2ccccc21	HP1b chromo inh inconclusive, BAZ2B inh 32µM, JMJD2A Tudor inconclusive, Sfp inh 32µM (no result: G9a block)
CCOC(=O)Cc1csc(CC(N)=O)n1	G9a block 50µM, Sfp inh inconclusive
O=C(Nc1nnc(SCC(=O)N2CCCCC2)s1)C1CCCCC1	G9a block 3.98µM
Cn1c(SCC(=O)NCc2cccs2)nnc1-c1cccs1	none
O=C(O)CSc1ncnc2sc3c(c12)CCC3	BAZ2B inh 50µM
COCCNc1oc(-c2ccc(COc3ccc(OC)cc3)o2)nc1C#N	HP1b chromo inh inconclusive, BAZ2B inh inconclusive, JMJD2A Tudor inconclusive (no result: PLK1 PBD block, Sfp inh)
CCc1ccccc1NC(=O)c1sc2nc(C)cc(C)c2c1N	PLK1 PBD block 24µM, JMJD2A Tudor inconclusive
O=C(COc1ccc(F)cc1)Nc1ccc(C(=O)OCc2cc(=O)n3nc(C4CC4)sc3n2)cc1	none (no result: PLK1 PBD block, Sfp inh)
CCc1ccc(NC(=O)C(=O)NCCc2csc(-c3cccc(F)c3)n2)cc1	none (no result: PLK1 PBD block, Sfp inh)
COC(=O)C1=C(C)N(Cc2ccccc2)C(=NCCc2cccnc2)N[C@H]1c1ccccc1	BAZ2B inh 56µM, JMJD2A Tudor inconclusive, G9a block 32µM!
CCNc1oc(-c2ccccc2F)nc1S(=O)(=O)c1ccccc1	G9a block 45µM
CSc1sccc1/C=N/O	none
Cc1ccc(N2CC(NC(=O)/C=C\c3ccc4c(c3)OCO4)CC2=O)cc1C (centres undefined)	none (no result: PLK1 PBD block, Sfp inh)
COc1ccc(C(=O)N/N=C/c2ccccn2)cc1OC	BAZ2B inh inconclusive, JMJD2A Tudor inconclusive, Sfp inh inconclusive
O=C(c1cccc(F)c1)N1CCC2(CC1)CCN(c1ccccn1)CC2	none (no result: HP1b chromo inh, PLK1 PBD block, BAZ2B inh, JMJD2A Tudor)
COc1cc(C2C(=O)N(C3CCC(C)CC3)CC(=O)N2CCc2ccc(Cl)cc2)ccc1OC(C)C (centres undefined)	none (no result: PLK1 PBD block, Sfp inh)
COc1cc(C2NC(=O)NC(C)=C2C(=O)Nc2cc(C)cc(C)c2)ccc1O (centres undefined)	none (no result: PLK1 PBD block, Sfp inh)
Cc1cccnc1NC(=O)CN1C(=O)COc2ccc(Cl)cc21	BAZ2B inh 56µM
S=c1[nH]nc(Cc2cccs2)n1-c1ccccc1Cl	JMJD2A Tudor 14µM, G9a block 2.2µM
Cc1cc(Br)ccc1NC(=O)c1c(C)oc2ncnc(N3CCCCC3)c12	none (no result: PLK1 PBD block, Sfp inh)
O=C(Cn1c(=O)c2cccn2c2ccc(F)cc21)N1CCN(c2ccccc2)CC1	none (no result: PLK1 PBD block, Sfp inh)
COc1cc(SC)ccc1C(=O)Nc1ccc2c(c1)CCC2	none
CC(CSC(=O)c1ccccc1)C(=O)N1C[C@@H](Sc2ccccc2)C[C@H]1C(=O)O (some centres undefined)	none (no result: HP1b chromo inh, PLK1 PBD block, BAZ2B inh, JMJD2A Tudor)
NC(=S)NCCCC(N)C(=O)O (centres undefined)	G9a block 8.9µM (no result: HP1b chromo inh, PLK1 PBD block, BAZ2B inh, JMJD2A Tudor, Sfp inh)
Cc1ccc(S(=O)(=O)NC(=O)Nc2ncc3c(n2)CC(c2ccco2)CC3=O)cc1 (centres undefined)	G9a block 18µM
Cc1ccc(/C=C2/C(=O)N(c3ccccc3)C(=S)N2C)o1	HP1b chromo inh inconclusive, BAZ2B inh inconclusive, JMJD2A Tudor inconclusive, G9a block 8.9µM, Sfp inh 5µM
N#C/C(=C\c1cn(-c2ccccc2)nc1-c1cccnc1)c1nnc2n1CCCCC2	none
CC(Oc1ccc(Br)cc1)C(=O)Nc1ccc(S(=O)(=O)N(C)C2CCN(C)CC2)cc1 (centres undefined)	G9a block 35µM (no result: Sfp inh)
COc1cccc(CNc2ccc(F)c(Cl)c2)c1	BAZ2B inh inconclusive, G9a block 50.1µM
Cc1ccc(NS(=O)(=O)c2ccc(CCC(=O)NCc3cccnc3)cc2)cc1	G9a block 40µM
Cn1c(=O)n(C)c2cc(NS(=O)(=O)c3ccc(C(C)(C)C)cc3)c(NCc3ccccc3)cc21	HP1b chromo inh inconclusive, BAZ2B inh 40µM, JMJD2A Tudor 22µM, G9a block 14µM (no result: PLK1 PBD block, Sfp inh)
NC(=O)[C@@H]1CCCCNc2c(F)cc([N+](=O)[O-])cc2C(=O)N[C@@H](CC(=O)O)C(=O)N[C@@H](CCC(=O)O)C(=O)N1	JMJD2A Tudor inconclusive, G9a block inconclusive
Cc1[nH][nH]c(=O)c1C(c1ccc(-c2ccc(F)cc2)o1)c1c(C)[nH][nH]c1=O	PLK1 PBD block 24µM, BAZ2B inh inconclusive, JMJD2A Tudor inconclusive, G9a block 25µM, Sfp inh inconclusive
COc1cc2c(cc1OC)C1=NC(=O)CN1C(SCc1ccc(C)cc1)=N2	BAZ2B inh 79µM, G9a block inconclusive
COc1ccccc1-n1ncc2c(=O)[nH]c(SCC(=O)Nc3ccc(Cl)cc3)nc21	none (no result: PLK1 PBD block, Sfp inh)
O=C(O)c1ccc2c(c1)C(=O)N([C@H](Cc1c3ccccc3cc3ccccc13)C(=O)O)C2=O	JMJD2A Tudor inconclusive (no result: HP1b chromo inh, PLK1 PBD block)
CCN(CC)S(=O)(=O)c1ccc2c(c1)N(CC(=O)NCCc1ccc(OC)c(OC)c1)C(=O)CO2	none (no result: PLK1 PBD block, Sfp inh)
Cc1cc(C)c[n+](-c2[nH]c(=O)sc2/C=N/N=C(\N)[S-])c1	BAZ2B inh inconclusive, G9a block 40µM, Sfp inh 25µM
COc1cc(/C=N/Nc2nc(C)cc(=O)[nH]2)ccc1O	none
COc1ccc(CN(C(=O)c2ccc(-c3ccccc3)[nH]2)C(C(=O)NC(C)(C)C)c2ccncc2)cc1 (centres undefined)	BAZ2B inh inconclusive, JMJD2A Tudor 39.8µM, G9a block inconclusive, Sfp inh 44.7µM
CCCN(CCC)CCCNC(=S)Nc1ccc2nc(N3CCN(CC)CC3)cc(C)c2c1	G9a block 50µM
Cc1ccc(Cl)c(OC(=O)c2nn(C(C)C)c(=O)c3ccccc23)c1	none
N#Cc1ccc(CN2CCC3(CC2)CCN(S(=O)(=O)c2ccccc2)CC3)cc1	none (no result: HP1b chromo inh, PLK1 PBD block, BAZ2B inh, JMJD2A Tudor)
NC(=O)Cc1c[nH]c2cccc(O)c12	none
COc1ccc(C2CC(c3cccs3)=NN2S(C)(=O)=O)cc1OC (centres undefined)	none (no result: G9a block)
CC(=O)Oc1ccc(-c2csc(Nc3ccc(S(N)(=O)=O)cc3)n2)cc1	JMJD2A Tudor inconclusive
COC(=O)CC1c2ccccc2C(Cc2ccc(OC)cc2)C(C)N1C(=O)OC (centres undefined)	none (no result: HP1b chromo inh, PLK1 PBD block, BAZ2B inh, JMJD2A Tudor, G9a block)
CCOC(=O)c1[nH]c2cc3c(cc2c1NC(=O)CN1CCN(CCO)CC1)OCO3	none
CC(C)C[C@H](NC(=O)NCc1ccccc1Cl)C(=O)O	none

Screening results (PubChem BioAssay)
